From PubChem BioAssay (Tox21) come the findings set out here.

SMILES strings stand for the structures. Inconclusive results are not listed. Values without a mark were called inactive. Activity calls are given as the source filed them. Calls come from the whole dose curve; as a rule, active = well fitted cell-killing curve with a large enough effect in the repeat runs; inconclusive = weak or mixed curves, or effect the other way; inactive = flat fitted curve, though single readings scatter.
% is set by controls: 0 for no effect and ±100 for the full control effect; potency is the fitted concentration of half-maximal effect.

The test is described as follows: qHTS RealTime-Glo MT Cell Viability Assay in HEK293 cells - 32 hour (AID 1224868). For activity change, negative = cytotoxic: top concentration of the series differs between compounds. Note: nearly all actives have a fitted effect of over 50% in size. As to conditions: RealTime-Glo luminescence; series mostly up to 76.8 µM; activity change, negative = cytotoxic: at the top concentration. An excerpt:
National Center for Advancing Translational Sciences [NCATS]
NIH Chemical Genomics Center [NCGC]
U.S. Environmental Protection Agency [EPA]
National Institutes of Environmental Health Sciences [NIEHS]
National Toxicology Program [NTP]
U.S. Food and Drug Administration [FDA]
Measure of cell viability is critical in the cell-base assay. Analysis of cell viability is necessary for the characterization of cell responses to cytotoxic drugs and environmental stress. A RealTime-Glo MT Cell Viability Assay to monitor cell viability in real time of continues cell culture during 40 hours of compound treatment was used to screen Tox21 10K library compounds in Hek293 cells. The RealTime-Glo MT Cell Viability Assay is a nonlytic, homogeneous, bioluminescent method to measure cell viability in real time using a simple, plate-based method. The assay involves adding NanoLuc luciferase and a cell-permeant prosubstrate to cells in culture. Viable cells reduce the proprietary prosubstrate to generate a substrate for NanoLuc luciferase. This substrate diffuses from cells into the surrounding culture medium, where it is rapidly used by the NanoLuc Enzyme to produce a luminescent signal. The signal correlates with the number of viable cells, making the assay well suited for cytotoxicity studies.
Tox21 Assay Protocol Summary:
The mixture of Hek293 cell suspension and reagents were dispensed at 600cells/6 ul/well in 1536-well tissue culture treated black solid bottom plates using a Multidrop dispenser. After the assay plates were incubated at a 37 C/5% CO2 incubator for 5 hours, 23 nL of compounds dissolved in DMSO, positive and negative controls was transferred to the assay plate by a pintool work station. The plates were incubated at 37 C for 40 hours. The luminescence intensity were measured at 0h, 8h, 16h, 24h, 32h and 40h time points using ViewLux plate reader during compound treatment.
Take `O=C(O)CCSSCCC(=O)O`: the “activity change, negative = cytotoxic” value is 7.8%.

With `CC(C)(C)OC(=O)c1ccc(O)cc1`, the “activity change, negative = cytotoxic” value was -23.7%. As for `CCN1CCc2nc(N)oc2CC1`, the “activity change, negative = cytotoxic” value is 0.606% [at 35.3 µM]. Regarding `c1ccc2nccnc2c1`, the “activity change, negative = cytotoxic” value was 9.4%. Regarding `OC[C@H](Cc1cccc(O)c1)[C@H](CO)Cc1cccc(O)c1`, the “activity change, negative = cytotoxic” value is -8.63%. The same measure, in the same setting: the figure for `C[C@@H](Oc1ccc(CNC(=O)c2cccnc2Oc2ccc3c(c2)OCO3)c(F)c1)C(=O)O` is 10.3%; for `COP(=O)(OC)OC(c1ccc(Cl)cc1)P(=O)(OC)OC` (stereo not given) it is 9.53% [at 35.3 µM]; for `O=C(/N=N/C(=O)OCc1ccccc1)OCc1ccccc1` it is -9.43%. Same read-out and setting: for `CCC(C)(CCC(C)C)C(=O)O` (stereo not given) the value was 3.83%; for `CN(CCOc1ccc(NS(C)(=O)=O)cc1)CCc1ccc(NS(C)(=O)=O)cc1`, -0.201% [at 35.3 µM]. For the compound `O=C(NCCc1c[nH]c2ccccc12)c1cccnc1`, the “activity change, negative = cytotoxic” value is -13.6% [at 35.3 µM]. Take `CCO[Si](CCCS)(OCC)OCC`: the “activity change, negative = cytotoxic” value is 23.5%.

As to `COc1cc(C(=S)N2CCOCC2)cc(OC)c1OC`, the “activity change, negative = cytotoxic” value is 5.76% [at 35.3 µM]. The same measure, in the same setting: the figure for `COCCOCCOCCOCCOCCO` is -0.672%; for `O=C(CCN1CCN(CCO)CC1)N1c2ccccc2Sc2ccc(C(F)(F)F)cc21` it is -14.5% [at 35.3 µM]; for `N[C@@H](CCC(=O)Nc1ccc([N+](=O)[O-])cc1)C(=O)O` it is -1.9%. Same read-out and setting: the figure for `CC[C@H](C)C(=O)O[C@H]1C[C@H](O)C=C2C=C[C@H](C)[C@H](CC[C@@H](O)C[C@@H](O)CC(=O)O)[C@H]21` is 9.01%; for `O=C1O[C@@H]2[C@@H](O)[C@H](O)O[C@@H]2[C@H]1O` it is 0.03%. For `O=C(Nc1ccc(Cl)c(Cl)c1)C1CC1`, the Potency was 9.52 µM (active). For `COCCOCCOCCOCCO`, the “activity change, negative = cytotoxic” value was 11.2%. Regarding `O=S(=O)(O)CCN1CCN(CCO)CC1`, the “activity change, negative = cytotoxic” value is -1.22%. Still for that read-out and setting: the figure for `COc1ccc(-c2cc(=O)c3c(O)cc(O[C@@H]4O[C@H](CO[C@@H]5O[C@@H](C)[C@H](O)[C@@H](O)[C@H]5O)[C@@H](O)[C@H](O)[C@H]4O)cc3o2)cc1O` is 0.408% [at 35.3 µM]. The same measure, in the same setting: for `OCCN(CCO)c1cccc(Cl)c1` the value was 0.405%. Turning to `COc1cc2c(cc1OC)C(=O)CC2`, the “activity change, negative = cytotoxic” value was -21.5% [at 35.3 µM].

For the compound `CCOc1cc(NC(C)=O)ccc1C(=O)OC`, the “activity change, negative = cytotoxic” value was -11.9% [at 35.3 µM]. On to `CC(C)=CCOC(=O)c1ccccc1`, for which the “activity change, negative = cytotoxic” value is -1.74%.

On to `O=C1c2ccccc2C(=O)N1CCl`, for which the “activity change, negative = cytotoxic” value is 0.578%.

As to `COc1cc2c(cc1OC)[C@@H]1CC(=O)[C@@H](CC(C)C)CN1CC2`, the “activity change, negative = cytotoxic” value was -10.5% [at 35.3 µM].

Take `O=P(O)(O)OP(=O)(O)O`: the “activity change, negative = cytotoxic” value is 7.62%. Take `O=C(O)c1cc(Cl)cc([N+](=O)[O-])c1Cl`: the “activity change, negative = cytotoxic” value was 17%.

For the compound `CCn1ccc(NS(=O)(=O)c2ccc(N)cc2)nc1=O`, the “activity change, negative = cytotoxic” value is 3.94% [at 35.3 µM]. Same read-out and setting: the figure for `C=COCCOCCOCCOC=C` is 3.32%; for `COc1ccc2c(c1)C(=O)N(CCc1ccc(S(=O)(=O)NC(=O)NC3CCCCC3)cc1)C(=O)C2(C)C` it is -6.73% [at 35.3 µM].

As for `C=CC(OCC)OCC`, the “activity change, negative = cytotoxic” value is 12%. Turning to `CC(C)CC(C)CC(C)CC(C)COC(=O)c1ccccc1C(=O)OCC(C)CC(C)CC(C)CC(C)C` (stereo not given), the “activity change, negative = cytotoxic” value was 2.99%. Turning to `N#Cc1ccc(C(=O)O)cc1`, the “activity change, negative = cytotoxic” value was 8.82%. Still for that read-out and setting: the figure for `Nc1ccc(S(=O)(=O)Nc2ccc(Cl)nn2)cc1` is -2.48% [at 35.3 µM]. `C=Cc1ccccn1`: the “activity change, negative = cytotoxic” value is -4.4%. Same read-out and setting: the figure for `CC(=O)Nc1ccc(S(=O)(=O)Nc2ccc([N+](=O)[O-])cc2)cc1` is -5.87% [at 35.3 µM]; for `Cc1c(I)c(=O)n(-c2ccccc2)n1C` it is 6.61% [at 35.3 µM].
